What follows are molecules tested against Solute carrier family 2, facilitated glucose transporter member 1 (Homo sapiens) (UniProt P11166) (assay: ST_JUDE_LEISH: Cytotoxicity at 2uM final concentration against transgenic Leishmania Mexicana promastigotes LmGLUT1 that are glucose transport deficient and complemented with the human glucose transporter GLUT1. Activity is measured by DNA content using SYBR green in vitro).
Sequence of Solute carrier family 2, facilitated glucose transporter member 1 (Homo sapiens) (P11166 whole entry): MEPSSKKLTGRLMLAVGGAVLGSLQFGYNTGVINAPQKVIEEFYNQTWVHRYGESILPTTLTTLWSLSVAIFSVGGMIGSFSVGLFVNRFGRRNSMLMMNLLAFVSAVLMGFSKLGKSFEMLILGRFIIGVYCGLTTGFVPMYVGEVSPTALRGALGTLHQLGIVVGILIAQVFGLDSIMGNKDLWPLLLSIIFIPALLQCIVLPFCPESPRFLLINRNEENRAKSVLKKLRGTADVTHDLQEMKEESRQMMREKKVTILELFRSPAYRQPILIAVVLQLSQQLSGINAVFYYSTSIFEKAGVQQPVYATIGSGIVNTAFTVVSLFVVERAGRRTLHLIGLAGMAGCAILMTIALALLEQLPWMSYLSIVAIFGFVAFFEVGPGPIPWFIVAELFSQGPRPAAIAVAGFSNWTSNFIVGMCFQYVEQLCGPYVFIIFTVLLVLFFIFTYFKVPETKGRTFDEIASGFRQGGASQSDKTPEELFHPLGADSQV
Type: functional
`CCN1CCN(c2cc(C)c3cc(NC(=O)c4cccc([N+](=O)[O-])c4)ccc3n2)CC1` gave an inhibition of -0.98%. `CCCCCCCC1CC(CC(=O)Nc2ccnc3ccc(OC)cc23)CN1` (stereo not given) was tested, and the inhibition was 1.6%. For `CC(C)CCN1CCC(Oc2ccc(NC(=O)c3ccsc3)cc2Cl)CC1`, the inhibition was -0.7%. `CN(Cc1cccc(O)c1)C1CCN(c2cc(NC(=O)c3ccc(F)cc3)ccn2)CC1` gave an inhibition of 2.02%. `O=C(N[C@@H](Cc1ccccc1)C(=O)NCc1cccc2ccccc12)c1ccc(O)c(-c2ccc(Cl)c(Cl)c2)c1` showed an inhibition of 0.35%. `O=C(NCCCNc1ccnc2cc(Cl)ccc12)c1ccccc1F` showed an inhibition of 4.12%. `O=C(Nc1cccc(C(F)(F)F)c1)c1cccc(S(=O)(=O)NCC2CCCN(Cc3ccccc3)C2)c1` (stereo not given) showed an inhibition of 1.71%. With `O=C(C=Cc1ccc(Cl)c(Cl)c1)NCCCCCN1CCC(CCCNS(=O)(=O)c2ccc(F)cc2)CC1` the inhibition was 1.12%. In the case of `CCOC(=O)c1cnc2c(OC)cc(OC)c(Cl)c2c1Nc1ccccc1`, the inhibition is reported as 5.44%. `CC(=O)N[C@H](C(=O)Nc1ccc(-c2ccc(-c3nc4cc(C(F)(F)F)ccc4[nH]3)s2)cc1)C(C)C` gave an inhibition of 5.68%. `COc1ccc(C(=O)Nc2ccc(Cl)cc2C(=O)Nc2ccncc2)cc1` showed an inhibition of 4.33%. `NC1CCN(Cc2ccc(-c3ccc(-c4nc5ccccc5[nH]4)cc3)cc2)C1` (stereo not given) was tested, and the inhibition was 12.9%. `Cc1nc2ccc(Nc3nccc(-c4c(-c5cccc(NC(=O)c6c(F)cccc6F)c5)nn5ccccc45)n3)cc2nc1C` was tested, and the inhibition was 2.58%. For `COc1cc(Nc2ccnc3cc(-c4ccccn4)ccc23)cc(OC)c1OC`, the inhibition was 5.56%. For `COc1cccc(C(=O)NCCOc2ccccc2)c1Oc1ccccc1`, the inhibition was 5.14%.

Source: ChEMBL document CHEMBL3433997, “St. Jude Leishmania screening dataset” (2016)
